From the supplement of paper PMC12645437, “Orthogonal IMiD-Degron Pairs Induce Selective Protein Degradation in Cells” (ACS Chemical Biology, 2025)
Whole data set: some 8,300 sequences, median “log2 fold change of degron read counts, EGFP-low vs EGFP+ sorted cells (limma voom), compound-induced degradation” near -1.1, cut for the highest 2% near 3.2. Only a selection was taken, and the highest values are over-represented in it overall.

Biological target: T1, CRBN, Q96SW2
T1 chain: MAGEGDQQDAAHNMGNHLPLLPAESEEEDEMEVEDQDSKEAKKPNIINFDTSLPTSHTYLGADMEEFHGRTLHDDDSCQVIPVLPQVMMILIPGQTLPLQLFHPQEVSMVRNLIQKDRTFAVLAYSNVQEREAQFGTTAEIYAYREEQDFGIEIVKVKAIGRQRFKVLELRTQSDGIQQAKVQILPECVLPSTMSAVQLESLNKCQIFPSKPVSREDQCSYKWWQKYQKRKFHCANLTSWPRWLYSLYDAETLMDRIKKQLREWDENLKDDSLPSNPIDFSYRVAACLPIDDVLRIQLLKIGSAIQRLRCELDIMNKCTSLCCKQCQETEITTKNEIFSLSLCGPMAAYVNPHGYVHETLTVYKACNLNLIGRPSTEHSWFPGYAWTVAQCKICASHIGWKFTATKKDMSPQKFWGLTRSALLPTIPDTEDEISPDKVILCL
Assay: log2 fold change of degron read counts, EGFP-low vs EGFP+ sorted cells (limma voom), compound-induced degradation; higher = more compound-induced degradation of the degron-EGFP fusion; degrons are variants of IKZF1/3 zinc finger 2; compound dose not given here
Conditions: Jurkat, 18 h

[1] = compound: compound 19 (5-tert-butyl-thalidomide)
[2] = compound: compound 22 (5-morpholino-thalidomide)
[3] = compound: compound 33 (diphenyl IMiD analogue)
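Further: pooled lentiviral library of zinc finger degron-EGFP fusions in mCherry-positive Jurkat cells, FACS-sorted after compound exposure, with degron abundance counted by next-generation sequencing.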

## FVCNQCGHRFTQKGNLLRHIKL [46F_47V_49N_50Q_52G_53H_54R_55F_67L_, Q9UKT9]
[1]
  log2 fold change of degron read counts: -2.83
[2]
  log2 fold change of degron read counts: -3
[3]
  log2 fold change of degron read counts: -2.59
compound: thalidomide
  log2 fold change of degron read counts: -2.33

## FWCPICGHTFTQKGNLLRHIKL [46F_47W_49P_50I_52G_53H_54T_55F_67L_, Q9UKT9]
[1]
  log2 fold change of degron read counts: -1.68
[2]
  log2 fold change of degron read counts: -1.6
[3]
  log2 fold change of degron read counts: -1.41
compound: thalidomide
  log2 fold change of degron read counts: -2.18

## FVCEQCGADFTQKGNLLRHIKL [46F_47V_49E_50Q_52G_53A_54D_55F_67L_, Q9UKT9]
[1]
  log2 fold change of degron read counts: -3.51
[2]
  log2 fold change of degron read counts: -2.64
[3]
  log2 fold change of degron read counts: -2.37
compound: thalidomide
  log2 fold change of degron read counts: -2.14

## FCCNICGAKFTQKGNLLRHIKL [46F_47C_49N_50I_52G_53A_54K_55F_67L_, Q9UKT9]
[1]
  log2 fold change of degron read counts: 1.13
[2]
  log2 fold change of degron read counts: 0.951
[3]
  log2 fold change of degron read counts: -1.32
compound: thalidomide
  log2 fold change of degron read counts: 1.19

## FKCPICGRAFTQKGNLLRHIKL [46F_47K_49P_50I_52G_53R_54A_55F_67L_, Q9UKT9]
[1]
  log2 fold change of degron read counts: -2.37
[2]
  log2 fold change of degron read counts: -1.6
[3]
  log2 fold change of degron read counts: -2.65
compound: thalidomide
  log2 fold change of degron read counts: -0.307

## FGCEVCGAAFTQKGNLLRHIKL [46F_47G_49E_50V_52G_53A_54A_55F_67L_, Q9UKT9]
[1]
  log2 fold change of degron read counts: 2.88
[2]
  log2 fold change of degron read counts: 2.24
[3]
  log2 fold change of degron read counts: 1.96
compound: thalidomide
  log2 fold change of degron read counts: 1.02

## FYCEVCGAAFTQKGNLLRHIKL [46F_47Y_49E_50V_52G_53A_54A_55F_67L_, Q9UKT9]
[1]
  log2 fold change of degron read counts: 3.87
[2]
  log2 fold change of degron read counts: 3.7
[3]
  log2 fold change of degron read counts: 2.98
compound: thalidomide
  log2 fold change of degron read counts: 1.8

## FQCEVCGAAFTQKGNLLRHIKL [46F_47Q_49E_50V_52G_53A_54A_55F_67L_, Q9UKT9]
[1]
  log2 fold change of degron read counts: 2.72
[2]
  log2 fold change of degron read counts: 3.34
[3]
  log2 fold change of degron read counts: 2.22
compound: thalidomide
  log2 fold change of degron read counts: 3.65

## FWCEVCGAAFTQKGNLLRHIKL [46F_47W_49E_50V_52G_53A_54A_55F_67L_, Q9UKT9]
[1]
  log2 fold change of degron read counts: 3.39
[2]
  log2 fold change of degron read counts: 3.9
[3]
  log2 fold change of degron read counts: 2.77
compound: thalidomide
  log2 fold change of degron read counts: 1.54

## FWCNVCGAAFTQKGNLLRHIKL [46F_47W_49N_50V_52G_53A_54A_55F_67L_, Q9UKT9]
[1]
  log2 fold change of degron read counts: 1.25
[2]
  log2 fold change of degron read counts: 2.85
[3]
  log2 fold change of degron read counts: 1.15
compound: thalidomide
  log2 fold change of degron read counts: -0.34

## FNCEVCGAAFTQKGNLLRHIKL [46F_47N_49E_50V_52G_53A_54A_55F_67L_, Q9UKT9]
[1]
  log2 fold change of degron read counts: 3.07
[2]
  log2 fold change of degron read counts: 1.6
[3]
  log2 fold change of degron read counts: 0.0337
compound: thalidomide
  log2 fold change of degron read counts: 0.576

## FYCPVCGAAFTQKGNLLRHIKL [46F_47Y_49P_50V_52G_53A_54A_55F_67L_, Q9UKT9]
[1]
  log2 fold change of degron read counts: 2.93
[2]
  log2 fold change of degron read counts: 2.85
[3]
  log2 fold change of degron read counts: 2.36
compound: thalidomide
  log2 fold change of degron read counts: 0.969

## FYCNVCGAAFTQKGNLLRHIKL [46F_47Y_49N_50V_52G_53A_54A_55F_67L_, Q9UKT9]
[1]
  log2 fold change of degron read counts: 1.57
[2]
  log2 fold change of degron read counts: 2.01
[3]
  log2 fold change of degron read counts: 1.33
compound: thalidomide
  log2 fold change of degron read counts: -0.954

## FCCNVCGAAFTQKGNLLRHIKL [46F_47C_49N_50V_52G_53A_54A_55F_67L_, Q9UKT9]
[1]
  log2 fold change of degron read counts: 0.855
[2]
  log2 fold change of degron read counts: 0.945
[3]
  log2 fold change of degron read counts: 0.918
compound: thalidomide
  log2 fold change of degron read counts: 0.447

## FCCEVCGAAFTQKGNLLRHIKL [46F_47C_49E_50V_52G_53A_54A_55F_67L_, Q9UKT9]
[1]
  log2 fold change of degron read counts: 3.57
[2]
  log2 fold change of degron read counts: 2.96
[3]
  log2 fold change of degron read counts: 2.1
compound: thalidomide
  log2 fold change of degron read counts: 2.35

## FHCEVCGAAFTQKGNLLRHIKL [46F_47H_49E_50V_52G_53A_54A_55F_67L_, Q9UKT9]
[1]
  log2 fold change of degron read counts: 3.08
[2]
  log2 fold change of degron read counts: 2.89
[3]
  log2 fold change of degron read counts: 1.84
compound: thalidomide
  log2 fold change of degron read counts: 0.737

## FMCEVCGAAFTQKGNLLRHIKL [46F_47M_49E_50V_52G_53A_54A_55F_67L_, Q9UKT9]
[1]
  log2 fold change of degron read counts: 2.23
[2]
  log2 fold change of degron read counts: 2.48
[3]
  log2 fold change of degron read counts: 2.75
compound: thalidomide
  log2 fold change of degron read counts: 2.28

## FVCDVCGAGFTQKGNLLRHIKL [46F_47V_49D_50V_52G_53A_54G_55F_67L_, Q9UKT9]
[1]
  log2 fold change of degron read counts: -0.789
[2]
  log2 fold change of degron read counts: 1.19
[3]
  log2 fold change of degron read counts: -0.11
compound: thalidomide
  log2 fold change of degron read counts: 0.879
